Source: PubChem BioAssay
The source made the active and inactive calls.

Legend:
[1] = tested on: Plasmodium falciparum Sir2 (PF13_0152, Sir2A); assay: Plasmodium falciparum Sir2A binding compounds – biochemical, small-molecule microarray, 635 nm fluorescence, primary screen (AID 1098); details: fluorescence 635 nm, higher = more signal;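 note: score merges spot fluorescence intensity with its signal-to-noise ratio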
[2] = probe aDKK1 binding to arrayed compounds – biochemical, biotinylated probe, 635/667 nm fluorescence, primary screen (AID 1099); details: small-molecule microarray, higher = more signal;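 note: score merges 667nm spot fluorescence with signal to noise across triplicate slides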
[3] = probe aCHRDL2 binding to arrayed compounds – biochemical, biotinylated probe, 635/667 nm fluorescence, primary screen (AID 1100); details: small-molecule microarray, higher = more signal
[4] = change in splice reporter luminescence, either direction, cell-based, HEK293, spliceosome inhibition project, primary screen (AID 1101); details: HEK293 splicing luciferase reporter, 24 h, higher = more signal, called active from +8 up or from −8 down;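 note: HEK293 cells carrying a splicing-competent luciferase reporter gene; test concentration not given here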
[5] = target: Fibroblast growth factor 10 (Homo sapiens) (UniProt O15520); assay: compounds binding fibroblast growth factor 10 – biochemical, small-molecule microarray, 635 nm fluorescence, primary screen (AID 1102); details: FGF10 binding, fluorescence 635 nm, higher = more signal
Chain of Fibroblast growth factor 10 (Homo sapiens) (O15520 whole entry, looked up): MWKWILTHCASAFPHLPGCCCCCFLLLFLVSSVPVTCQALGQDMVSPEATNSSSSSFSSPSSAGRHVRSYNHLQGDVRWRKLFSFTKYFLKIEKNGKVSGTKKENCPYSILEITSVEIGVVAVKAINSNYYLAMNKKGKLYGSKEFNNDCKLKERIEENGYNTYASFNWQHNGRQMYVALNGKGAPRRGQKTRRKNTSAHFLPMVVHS

[6] = tested on: glycogen synthase kinase-3 (GSK3A per assay name; protocol says GSK3B); assay: compounds binding glycogen synthase kinase-3 – biochemical, small-molecule microarray, 635 nm fluorescence, GSK3A, primary screen (AID 1103); details: fluorescence 635 nm, higher = more signal; note: the record names both GSK3A and GSK3B
[7] = target: Epidermal growth factor receptor (Homo sapiens) (UniProt P00533); assay: compounds binding epidermal growth factor receptor – biochemical, small-molecule microarray, 635 nm fluorescence, primary screen (AID 1104); details: EGFR binding, higher = more signal;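 note: score merges 667 nm emission intensity with spot signal to noise over triplicate slides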
Chain of Epidermal growth factor receptor (Homo sapiens) (P00533 whole entry, looked up): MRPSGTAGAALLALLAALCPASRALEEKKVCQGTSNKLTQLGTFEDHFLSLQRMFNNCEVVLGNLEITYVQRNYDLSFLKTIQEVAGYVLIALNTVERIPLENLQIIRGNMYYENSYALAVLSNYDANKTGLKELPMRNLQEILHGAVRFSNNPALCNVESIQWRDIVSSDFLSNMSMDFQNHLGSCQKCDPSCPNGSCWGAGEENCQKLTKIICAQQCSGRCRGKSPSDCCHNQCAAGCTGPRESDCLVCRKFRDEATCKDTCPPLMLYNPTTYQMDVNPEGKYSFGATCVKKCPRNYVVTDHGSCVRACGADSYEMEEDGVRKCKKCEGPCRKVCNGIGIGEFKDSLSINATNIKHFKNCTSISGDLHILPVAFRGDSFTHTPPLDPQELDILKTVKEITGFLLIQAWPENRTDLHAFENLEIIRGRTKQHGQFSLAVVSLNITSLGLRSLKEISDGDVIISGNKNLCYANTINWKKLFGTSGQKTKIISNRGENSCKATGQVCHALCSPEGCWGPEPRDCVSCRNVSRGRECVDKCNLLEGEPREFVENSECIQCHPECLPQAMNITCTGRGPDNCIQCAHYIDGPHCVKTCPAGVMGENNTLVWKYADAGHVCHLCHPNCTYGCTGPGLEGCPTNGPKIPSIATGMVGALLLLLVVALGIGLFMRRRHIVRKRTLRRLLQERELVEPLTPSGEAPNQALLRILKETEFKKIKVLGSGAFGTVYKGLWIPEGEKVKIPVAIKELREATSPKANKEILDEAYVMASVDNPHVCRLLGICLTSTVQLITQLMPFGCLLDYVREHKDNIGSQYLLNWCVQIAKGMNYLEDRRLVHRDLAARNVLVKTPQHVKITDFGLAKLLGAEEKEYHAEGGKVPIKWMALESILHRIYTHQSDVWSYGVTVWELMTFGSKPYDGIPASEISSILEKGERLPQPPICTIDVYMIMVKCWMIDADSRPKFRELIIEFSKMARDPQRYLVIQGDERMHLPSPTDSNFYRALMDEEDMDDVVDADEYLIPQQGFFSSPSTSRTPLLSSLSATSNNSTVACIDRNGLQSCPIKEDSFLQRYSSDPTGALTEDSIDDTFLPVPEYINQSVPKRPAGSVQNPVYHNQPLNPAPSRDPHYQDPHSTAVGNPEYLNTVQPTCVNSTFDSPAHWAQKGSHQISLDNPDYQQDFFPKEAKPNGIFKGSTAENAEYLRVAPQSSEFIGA

[8] = target: Follistatin-related protein 3 (Homo sapiens) (UniProt O95633); assay: compounds binding follistatin-related protein 3 – biochemical, small-molecule microarray, 635 nm fluorescence, primary screen (AID 1105); details: FSTL3 binding, higher = more signal;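 note: score merges emission near 667 nm and signal to noise per printed spot across three slides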
Chain of Follistatin-related protein 3 (Homo sapiens) (O95633 whole entry, looked up): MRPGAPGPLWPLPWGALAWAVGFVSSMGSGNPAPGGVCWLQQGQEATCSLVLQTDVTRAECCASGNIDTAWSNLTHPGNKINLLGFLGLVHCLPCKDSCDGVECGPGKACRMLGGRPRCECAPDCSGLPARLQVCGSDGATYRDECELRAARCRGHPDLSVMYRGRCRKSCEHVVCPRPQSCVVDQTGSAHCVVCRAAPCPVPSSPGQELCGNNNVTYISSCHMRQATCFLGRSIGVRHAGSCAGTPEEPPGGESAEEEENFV

[9] = target: Dickkopf-related protein 1 (Homo sapiens) (UniProt O94907); assay: small molecules binding DKK1 protein – biochemical, small-molecule microarray, 635 nm fluorescence scan, primary screen (AID 1106); details: higher = more signal;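 note: score merges emission near 667 nm with signal to noise over three replicate slides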
Chain of Dickkopf-related protein 1 (Homo sapiens) (O94907 whole entry, looked up): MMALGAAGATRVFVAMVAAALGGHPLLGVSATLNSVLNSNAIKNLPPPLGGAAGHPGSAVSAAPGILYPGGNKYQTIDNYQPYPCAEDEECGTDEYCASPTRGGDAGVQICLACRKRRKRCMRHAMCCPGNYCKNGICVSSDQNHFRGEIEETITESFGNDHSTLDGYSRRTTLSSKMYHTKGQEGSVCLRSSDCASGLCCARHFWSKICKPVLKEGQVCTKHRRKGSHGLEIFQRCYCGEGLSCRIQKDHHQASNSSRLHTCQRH

[10] = tested on: Inhibin beta A chain (activin A); assay: small molecules binding activin A – biochemical, small-molecule microarray, 635 nm fluorescence scan, primary screen (AID 1107); details: INHBA, higher = more signal;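 note: mouse activin A protein probed at 4.33 µg/mL on printed slides; score merges bound-protein fluorescence near 667 nm with spot signal-to-noise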
[11] = tested on: Human papillomavirus type 1a protein E7 (residues 44-93); assay: small molecules binding HPV E7 44-93 – biochemical, small-molecule microarray, residues 44-93, 635 nm fluorescence, primary screen (AID 1108); details: fluorescence 635 nm, higher = more signal;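 note: E7 fragment applied at 1 µg/mL in TBST for 1 h at 4 C; score combines spot fluorescence with its signal to noise ratio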
[12] = hepatitis C replication reporter changes, two-sided – Huh7 cells, luciferase reporter, HCV replication inhibitor project, primary screen (AID 1109); details: Huh7 HCV replicon luciferase reporter, 48 h; higher = more signal;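 note: huh7 hepatoma cells harbouring a luciferase neomycin HCV replicon reporter; luciferase luminescence as measure of HCV replicon replication; test concentration not given here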
[13] = target: Left-right determination factor 2 (Homo sapiens) (UniProt O00292); assay: small molecules binding LEFTY2 protein – biochemical, small-molecule microarray, 635 nm fluorescence scan, primary screen (AID 1110); details: higher = more signal
Chain of Left-right determination factor 2 (Homo sapiens) (O00292 whole entry, looked up): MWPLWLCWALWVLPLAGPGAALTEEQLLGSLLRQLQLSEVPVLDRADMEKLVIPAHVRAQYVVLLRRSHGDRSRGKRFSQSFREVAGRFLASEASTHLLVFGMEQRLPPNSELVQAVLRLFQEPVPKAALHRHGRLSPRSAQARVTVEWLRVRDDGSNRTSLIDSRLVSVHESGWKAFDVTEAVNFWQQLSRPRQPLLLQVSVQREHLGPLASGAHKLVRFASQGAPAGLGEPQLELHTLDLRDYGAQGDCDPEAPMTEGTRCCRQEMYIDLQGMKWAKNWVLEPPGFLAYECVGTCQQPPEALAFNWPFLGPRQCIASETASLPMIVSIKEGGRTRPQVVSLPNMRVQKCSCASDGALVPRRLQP

[14] = target: Calmodulin-1 (Homo sapiens) (UniProt P0DP23); assay: small molecules binding calmodulin-1 with EGTA – biochemical, small-molecule microarray, Cy5-labelled CALM1, profiling panel (AID 1111); details: Cy5-CALM1 binding fluorescence, higher = more signal;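 note: labelled calmodulin applied in Tris saline Tween buffer holding calcium plus EGTA and DTT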
[15] = target: Calmodulin-1 (Homo sapiens) (UniProt P0DP23); assay: small molecules binding Ca-loaded calmodulin-1 – biochemical, small-molecule microarray, Cy5-labelled CALM1, plus calcium, artefact control for SMM control-protein annotation, profiling panel (AID 1112); details: Cy5-CALM1 binding fluorescence, higher = more signal;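 note: score merges spot fluorescence with signal to noise from triplicate slides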
[16] = probe aWnt5a binding to arrayed compounds – biochemical, biotinylated probe, 635/667 nm fluorescence, primary screen (AID 1113); details: small-molecule microarray, higher = more signal;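 note: score merges 667 nm fluorescence intensity with signal-to-noise per printed feature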
[17] = probe aShh binding to arrayed compounds – biochemical, biotinylated probe, 635/667 nm fluorescence, primary screen (AID 1114); details: small-molecule microarray, higher = more signal;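 note: probe is biotin-labelled aShh protein from a stem cell growth factor screen; measures binding of labelled protein to compounds printed on the slide; score merges feature fluorescence at 667 nm with signal-to-noise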
[18] = probe aNog binding to arrayed compounds – biochemical, biotinylated probe, 635/667 nm fluorescence, primary screen (AID 1115); details: small-molecule microarray, higher = more signal;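 note: probe is biotinylated aNog protein used at 0.15 µg/mL for 1 h at 4 C; z-score combines 667 nm fluorescence of each spot with its signal to noise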
[19] = target: Torsin-1A-interacting protein 1 (Homo sapiens) (UniProt Q5JTV8); assay: compound microarray binding of lysate hLAP1 – cell lysate, small-molecule microarray, COS7 lysate, 635/667 nm fluorescence, primary screen (AID 1116); details: 635 nm fluorescence, higher = more signal
Chain of Torsin-1A-interacting protein 1 (Homo sapiens) (Q5JTV8 whole entry, looked up): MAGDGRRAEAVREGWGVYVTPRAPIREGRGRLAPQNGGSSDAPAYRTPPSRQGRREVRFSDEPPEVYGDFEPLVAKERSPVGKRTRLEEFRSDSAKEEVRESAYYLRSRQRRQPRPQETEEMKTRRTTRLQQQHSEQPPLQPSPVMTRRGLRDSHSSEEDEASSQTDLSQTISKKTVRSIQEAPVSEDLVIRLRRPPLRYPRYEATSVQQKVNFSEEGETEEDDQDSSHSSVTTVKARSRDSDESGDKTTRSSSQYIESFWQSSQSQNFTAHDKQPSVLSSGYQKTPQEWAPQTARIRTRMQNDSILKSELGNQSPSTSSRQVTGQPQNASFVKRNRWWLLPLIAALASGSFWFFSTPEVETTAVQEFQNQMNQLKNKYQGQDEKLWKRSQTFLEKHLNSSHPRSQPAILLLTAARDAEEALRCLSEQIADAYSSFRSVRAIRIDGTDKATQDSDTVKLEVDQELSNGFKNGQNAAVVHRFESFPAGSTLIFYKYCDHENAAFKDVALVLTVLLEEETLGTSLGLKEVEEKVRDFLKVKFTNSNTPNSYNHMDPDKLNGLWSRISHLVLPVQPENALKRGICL

[20] = target: Alpha-bungarotoxin (Bungarus multicinctus) (UniProt P60615); assay: compounds binding labelled alpha-BTX control protein – biochemical, small-molecule microarray, Alexa647 label, 635/667 nm fluorescence, artefact control for SMM control protein annotation, profiling panel (AID 1117); details: alpha-BTX-A647 binding fluorescence, higher = more signal
Chain of Alpha-bungarotoxin (Bungarus multicinctus) (P60615 whole entry, looked up): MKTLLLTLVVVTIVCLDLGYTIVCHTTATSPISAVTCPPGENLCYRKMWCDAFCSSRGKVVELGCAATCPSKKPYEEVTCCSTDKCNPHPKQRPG

Compound	composite z-score [1]	composite z-score [2]	composite z-score [3]	z-score [4]	composite z-score [5]	composite z-score [6]	composite z-score [7]	composite z-score [8]	composite z-score [9]	composite z-score [10]	composite z-score [11]	z-score [12]	composite z-score [13]	composite z-score [14]	composite z-score [15]	composite z-score [16]	composite z-score [17]	composite z-score [18]	composite z-score [19]	composite z-score [20]
COc1ccc(C(O)C2C=CC3C(=O)N(c4ccccc4)C(=O)C3N2Nc2ccc(C(C)C)cc2)c2ccccc12 (stereo not given)	1.6	0.661	0.942	0.48 (inactive)	0.839	1.29	0.0751	1.04	-0.0879	0.87	1.39	-0.716	-0.146	1.17	0.922	0.0068	0.232	-0.229	0.865	2.55
CS(=O)(=O)CCOC(=O)C1=CC(CCCO)=CC(C2CC2)N(Cc2cccc(OC(F)(F)F)c2)C=C1C(=O)OCCS(C)(=O)=O (stereo not given)	1.09	0.0231	-0.0768	0.155 (inactive)	0.039	0.306	-0.0252	0.054	-0.325	0.911	1.3	-1.63	-0.022	0.238	0.478	-0.0643	-0.0243	0.576	1.9	0.0358
C=C[C@@H](C)[C@@H](OC(=O)Nc1ccc(SC)cc1)c1ccc(OCCO)cc1	1.4	-0.289	0.753	-1.01 (inactive)	0.472	0.335	0.0159	0.426	-0.185	0.0303	1.27	-0.181	-0.0734	1.24	0.305	-0.0512	-0.0192	-0.358	0.882	0.954
O=C1N[C@@H](Cc2ccccc2)C(=O)N2[C@@H]1C[C@@H](C(=O)O)[C@H]2c1ccc(O)cc1	1.31	0.731	0.707	-0.485 (inactive)	0.727	0.86	0.315	1.45	1.63	0.853	0.436	2.57	0.572	0.58	-0.661	0.0718	0.0711	-0.0382	0.466	0.431
CN1C=C(C(=O)OCCS(C)(=O)=O)C(C(=O)OCCS(C)(=O)=O)=CC(c2ccc(CO)cc2)=CC1c1cccs1 (stereo not given)	0.76	0.162	0.102	0.497 (inactive)	0.588	0.499	0.294	0.226	-0.0496	1.47	0.229	0.19	0.0843	-0.165	-0.388	-0.0405	0.0062	0.304	1.46	0.821
C=CCNC(=O)[C@H]1[C@@H]2C(=O)O[C@@H](c3ccccc3)[C@@H](c3ccccc3)N2[C@@H](c2ccc(O)cc2)[C@]12C(=O)N(C(=O)OCCOC)c1ccc(C#CCC(C(=O)OC)C(=O)OC)cc12	1.37	0.119	0.236	0.173 (inactive)	1.1	1.19	0.564	0.914	0.641	0.23	1.07	-1.53	0.798	1.5	0.475	-0.147	-0.154	0.0213	1.48	0.201
C=CCN1C(=O)[C@@]2(O[C@@H](CCO)[C@H]([Si](C)(C)c3ccc(OC)cc3)[C@H]2C)c2cc(N3CCOC3=O)ccc21	0.392	0.0757	0.213	-0.887 (inactive)	-0.0196	0.612	-0.114	0.0282	-0.381	-0.171	1.31	-4.84	-0.135	0.278	0.444	-0.0981	-0.243	-0.0239	0.878	0.105
O=C1OCCC/C=C\[C@H]2OC34C=CCN(c5ccc6ccccc6c5)C(=O)[C@H]3N(CCCO)C(=O)[C@@H]4C12 (stereo not given in full)	0.548	-0.326	0.445	0.752 (inactive)	-0.365	-0.216	-0.315	-0.451	-1.31	0.479	-0.148	-0.0935	-0.548	-0.371	0.0048	-0.124	0.184	0.0014	-0.387	-0.766
COCCOC(=O)N1C(=O)[C@@]2(c3ccccc31)[C@H](c1ccccc1OCCO)N1[C@H](c3ccccc3)[C@H](c3ccccc3)OC(=O)[C@H]1[C@@H]2C(=O)N1CCCCCCC1	1.91	3.18	1.76	-1.46 (inactive)	1.37	1.37	1.91	1.68	2.31	2.02	1.53	-3.17	1.73	2.8	1.47	1.5	3.37	3.61	5.43	3.1
CC(=O)NCCCC[C@@H]1NC(=O)[C@@H]2C[C@H](C(=O)NCCCCCCN)[C@H](c3cccc(OCCO)c3)N2C1=O	1.04	0.504	0.61	0.248 (inactive)	0.906	0.132	-0.556	-0.309	-0.733	0.288	0.601	-0.69	-0.535	1.47	1.35	-0.0519	-0.0066	-0.153	1.79	2.15
